# Assays:
# Assay in all cases: PBM binding z-score (relative to random genomic background probes); higher = stronger binding; sequences stand for … in GC…GCGATTGACAGCGTAGAATGAAGG
# [1] = test system: PPARg:RXRa IVT, anti-PPARg (NR concentration 270 nM, RXRa partner concentration 90 nM)
# Summary of the method: (§1)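 Custom Agilent 4×180K protein-binding microarrays carried double-stranded probes. Their 34-nt variable regions held direct-repeat seeds, single-nucleotide variants, half-site ablations and random human genomic background sequences. Arrays were incubated 1 h with ligand-free nuclear receptor dimers in PBS pH 7.4, 2% milk, 0.02% Triton X-100, 1 mM DTT, 0.2 mg/mL BSA and 0.4 mg/ml salmon testes DNA. Antibodies against each partner (one per run) detected binding, and scanned fluorescence was regression-normalized. Binding z-scores use random background probes as reference.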
# [2] = test system: PPARg DBDmut:RXRa IVT, anti-PPARg (DBD mutation: PPARg1 K132A/R137A, NR concentration 270 nM, RXRa partner concentration 90 nM)
# Summary of the method: as §1
# [3] = test system: PPARg DBDmut IVT, anti-PPARg (DBD mutation: PPARg1 K132A/R137A, NR concentration 270 nM)
# Summary of the method: as §1
# [4] = test system: PPARg homodimer (NR concentration 180 nM)
# Summary of the method: as §1
# [5] = test system: PXR:RXRa (NR concentration 270 nM, RXRa partner concentration 90 nM)
# Summary of the method: as §1
# [6] = test system: PXR homodimer (NR concentration 270 nM)
# Summary of the method: as §1
# [7] = test system: RARa:RXR (NR concentration 270 nM, RXRa partner concentration 90 nM)
# Summary of the method: as §1
# [8] = test system: RARa homodimer (NR concentration 270 nM)
# Summary of the method: as §1
# [9] = test system: RARb:RXRa (NR concentration 270 nM, RXRa partner concentration 90 nM)
# Summary of the method: as §1
# [10] = test system: RARb homodimer (NR concentration 270 nM)
# Summary of the method: as §1
Sequence,PBM binding z-score [1],PBM binding z-score [2],PBM binding z-score [3],PBM binding z-score [4],PBM binding z-score [5],PBM binding z-score [6],PBM binding z-score [7],PBM binding z-score [8],PBM binding z-score [9],PBM binding z-score [10]
CCTACTGGGCCTAAGGTCATTGATTCCAATGCTC,3.86,-0.629,-0.793,2.07,3.7,1.98,3.54,0.174,3.15,3.54
AGTCAAAGTTTATCTAGGTAACGTAAGATATGCT,4.84,1.23,1.54,-0.0246,0.694,0.675,0.503,0.429,1.93,0.612
CCTACTGGGCCAAAGGTGATTGATTCCAATGCTC,5.36,0.238,0.204,0.439,0.0253,-0.311,0.327,-0.309,0.815,0.601
AGAATGAGGTTACTAAAGATCAGGGAAACGCTTG,2.84,0.939,0.661,0.271,0.942,0.152,1.21,0.392,1.51,0.777
CCTGCGAGGTCATGGTCAGCTAATCTACAGTATG,4.21,2.09,1.64,4.94,5.39,1.06,5.88,1.08,5.01,4.02
GATATAGGGTCAGCTAGAGGCCAGAGTATGGAAA,3.12,0.476,0.427,1.99,3.23,0.376,4.57,0.593,4.34,3.75
CGTCCAAGGTCATTGGAGGTCAGTGAAGACAGAT,4.79,0.319,-0.697,5.59,7.17,8.63,6.25,2.43,5.56,5.54
TTACCAAGGTGAAAGGTCGTTGCTGCACGCCTTG,5.07,0.655,0.268,1.88,3.88,0.364,5.58,-0.419,3.14,2.59
ATATGTAGGTTACCTGGGGTCATTCAGACTAGGC,7.26,2.71,1.81,2.87,6.79,4.76,5.89,0.968,3.18,4.13
AATACGGGGTCACTAGGCCAGAGTAGGTACGAAT,7.02,1.49,1.57,2.6,5.78,1.06,6.3,1.34,5.12,4.41
TAGCCTAGTTCATGCGGGCCAGTATAGTGTCGGC,0.949,-0.253,-0.528,-0.545,0.59,0.113,-0.185,-0.774,1.05,0.519
ATATGTAGTTTATCGGGTCATTCAGTTTGCGCAT,3.77,1.29,1.84,1.72,3.46,7.31,3.03,1.18,2.26,2.91
TACCCTAGGTCATGGGCCAGTATACCACGCGAAC,3.86,1.09,0.696,2.52,2.07,0.812,3.19,0.836,4.11,3.19
CGTCAAAGATCAAGGTAACGTAACAGAAAGCAGC,0.642,0.647,0.471,0.374,0.00649,-0.253,0.485,0.251,0.252,-0.124
TCTCGGAGGACACCAAAGGTCAGAGCTCGACATC,1.71,-0.171,-0.615,3.42,4.41,0.454,4.86,1.44,4.21,4.64
CCTACGGGGCCACGAAAGGTCATTGATTCAGTGA,2.93,-0.766,-1.47,3.09,6.2,2.54,5.88,0.351,4.55,5.16
AATACAGGGTCATCGTACGCCAGAGTACGCACAG,4.44,3.9,1.45,3.42,4.53,0.995,5.47,1.81,4.45,3.46
TAGCCTAGGTCGTTCAGGGGCCAGTATAGAAAGC,0.847,-0.279,-0.473,0.19,0.589,-0.665,1.18,-0.836,1.63,1.63
AATACAGGGTCATCTTAGGCCAGAGTACGCACAG,3.86,1.51,0.721,2.17,5.05,1,4.73,0.742,4.22,3.87
GCTAGTTGGTCAGTAAAATGTCACACACCGGTCG,0.672,0.0763,-0.339,1.21,-0.0576,0.0723,0.0348,0.262,0.995,1.43
CGAACGAGGTCATGAGTTGATAGCAAATGCCGAT,6.46,1.73,1.44,2.84,5.17,0.602,5.48,0.273,5.23,3.94
CGTCCAAGGTTAAGGTCAGTGAAAGAGACTCGAA,2.04,-0.847,-0.494,3.1,2.73,1.01,3.56,0.781,4.16,3.58

Sequence,PBM binding z-score [1],PBM binding z-score [2],PBM binding z-score [3],PBM binding z-score [4],PBM binding z-score [5],PBM binding z-score [6],PBM binding z-score [7],PBM binding z-score [8],PBM binding z-score [9],PBM binding z-score [10]
TAGCCTAGGTCATGGGCCAGTGTACCACGCGAAC,3.43,0.332,0.203,1.42,1.6,-0.511,2.86,-0.252,4.01,3.09
TCTGCTAGGTCATCGATGGTCAGCTAATCTGCTA,4.24,0.105,-0.541,0.22,1.81,-0.703,2.07,-1.04,4.02,3.19
CGTCAAACTTCAACTAAGGTAACGTAAAGCACGC,0.514,0.469,0.79,0.684,0.396,0.0401,0.922,1.05,0.391,0.665
GCTGCTAGGTCAACTGATGGCCAGCTAAAGCTCG,4.14,-0.855,-0.449,1.12,1.1,-0.837,1.88,-0.722,4.23,3.32
CGTCAAAGTCCAAGGTAACGTAACAGAAAGCAGC,0.33,0.185,0.896,0.652,-0.079,0.233,0.165,0.428,1.52,0.655
CCTACTGGGCCATTCAGAGGTCAATGATCATATG,4.62,0.0847,-0.339,1.92,3.89,0.827,3.93,0.374,3.42,4.28
GATACAGGGTCGGCTAGAGGCCAGAGTATGGAAA,-0.134,-0.784,-0.716,0.88,0.712,-0.222,1.39,-0.471,1.56,1.32
TCTGCTAGGTCAACGTTGGTCAGCTAATCTGCTA,4.38,-0.219,0.673,0.191,1.56,-0.62,2.22,-1.27,4.03,3.31
CGAACTAGGTCAAGGACAGTAAATCTCCGCACGC,7.98,5.28,4.25,3.13,1.1,0.317,2.19,0.685,3.67,2.91
CGAACAAGGTCATTGACAGGACAGTGAATAGTAA,4.81,1.05,0.903,2.11,4.12,1.79,4.28,1.42,5,3.92
CCTAGCAGGCCAATCTAGGTCACTCAAGGCTTGA,5.19,-0.0838,-0.865,0.707,1.51,-0.261,1.37,-0.161,2.02,2.68
ATTTGTAGGTTACATCCGGGTCATTCAGGCTATG,6.29,3.31,2.1,3.38,4.12,4.01,4.19,2.72,2.77,3.43
CGAACTAGGTCATCCAGGTCAGTGAATACATTGA,8.34,6.69,1.38,4.66,3.99,7.58,3.63,1.17,4.3,4.14
CCTTACGGGTAACGAGGTTATAGCACGACGAGCG,1.82,-0.344,-1.05,0.604,0.822,0.153,1.3,0.476,0.589,0.484
AGAATGAGATTACCAAAGATCAGGGAAACGCTTG,-0.595,0.561,0.0997,-0.0322,-0.245,-0.0511,-0.182,-0.0131,-0.301,-0.938
CGTCCAAGGTCAGCGGGTCAGTGAAAGCGACGTG,3.48,-0.302,-0.244,3.27,3.9,1.09,5.13,1.34,5.2,4.69
TAGCCTAGGTCATTCAGGGGCCAGCATAGAAAGC,2.78,0.63,0.0516,1.32,2.37,-0.172,3.95,-0.134,3.92,3.42
CCTAGTTGGTCAAGGTCACATACGCTATAGGTAC,3.3,1.13,1,3.03,4.1,2.39,4.46,2.55,3.95,4.15
CCTACTGGGCCACGAAAGGCCATTGATTCAGTGA,5.01,-0.487,-0.189,0.0675,0.149,-0.378,0.18,-0.712,1.18,1.36
ATCGAAAGGTCGTGAGGTAAGTATACAGAAAGGC,2.1,1.96,0.952,2.1,3.42,0.535,4.43,1.16,3.99,2.76
TCTCGGAGGACACTAAAGGTCAGAGCTCGACATC,1.59,-0.114,-0.191,2.43,3.8,0.66,4.14,0.456,3.84,4.7
AACGAAAGGTCGAAGGTGAGTATACCCACCCGAA,2.16,0.625,-0.0943,0.991,3,-0.293,4.48,0.698,3.79,2.48

# Source: the supplement of paper PMC6555819
